Screening results as filed in PubChem BioAssay.
ATXN2 expr inh: ATXN2 expression inhibition; HEK-293 ATXN2-luciferase reporter, luminescence, 24 h; Potency, µM (doses to about 57 µM), most hits filed as inhibitors; 0.72% of 360,000 active; AID 1745845; note: nearly all actives have a fitted effect of over 55% in size
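qHTS (up to 57 uM final) was run with 24 h compound exposure of reporter cells at 37 °C. Each well was multiplexed: SteadyGlo luminescence measured ATXN2-luciferase expression after a fluorogenic Gly-Phe-AFC viability readout (25 uM final).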
D3 antag: antagonists of human D3 dopamine receptor. P35462. D3R cells, DiscoveRx beta-arrestin luminescence, antagonist mode; stronger effect = lower value. max response, negative = inhibition, %. 2.5% of 360,000 active. AID 652054; in the data active = max response below about -50%; inconclusive = no clear call, values can overlap the other calls
Target sequence (P35462 whole entry, looked up): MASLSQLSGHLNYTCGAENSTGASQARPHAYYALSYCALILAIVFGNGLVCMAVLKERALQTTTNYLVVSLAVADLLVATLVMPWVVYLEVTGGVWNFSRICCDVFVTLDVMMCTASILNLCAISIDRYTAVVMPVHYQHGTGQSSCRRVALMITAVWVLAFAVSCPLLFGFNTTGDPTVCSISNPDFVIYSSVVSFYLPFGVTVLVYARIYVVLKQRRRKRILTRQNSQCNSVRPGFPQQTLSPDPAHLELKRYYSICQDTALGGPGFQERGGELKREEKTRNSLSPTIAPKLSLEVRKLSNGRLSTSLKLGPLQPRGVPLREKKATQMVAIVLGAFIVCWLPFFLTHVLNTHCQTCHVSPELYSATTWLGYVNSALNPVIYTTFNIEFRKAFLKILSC
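Cells expressing the human receptor were seeded at 1500 cells/well, incubated overnight at 37 degrees C in 5% CO2, then exposed to library compounds with dopamine controls for 90 minutes at 37 degrees C before luminescent detection.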
D3 ag: agonists of human D3 dopamine receptor | D3R DiscoveRx beta-arrestin cells, luminescence, 90 min | max activation, % | 0.58% of 410,000 active; in the data active = max activation above about 30%
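Agonist mode: compounds and dopamine controls were applied to plated cells for 90 min at 37 degrees C after an overnight attachment at 1500 cells/well. Luminescent read-out followed 30 - 60 minutes at room temperature with DiscoveRx detection reagent.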
HepG2 tox-1: counter-screen for TGF-b inhibitors: cytotoxicity in HepG2 cells; AID 588856; HepG2 CAGA-GFP viability, ATP luminescence, 18 h; 0.76% of 410,000 active; Potency, µM (highest dose often 46.1 µM), actives largely listed as cytotoxic
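CellTiter-Glo luminescence gave cytotoxicity after 18 hours at 37 degrees C. The cells were HepG2 CAGA-GFP in 1% FBS DMEM, stimulated with 500 pg/mL TGF-beta after compound addition. %Activity was normalised to no-cell wells (complete cell-killing) and DMSO (no toxicity), and curves were fitted and classified.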
ATXN viability: viability counter-screen for ATXN expression inhibitors. 0.49% of 400,000 active. S2 cells (HEK-293 line with an ATXN2-luciferase reporter) viability, CellTiter-Fluor protease fluorescence, 24 h. AID 651635. Potency, µM (doses to about 56.7 µM), hits mostly cytotoxic; note: nearly all actives have a fitted effect of over 40% in size
TGFb inhibitor: blocks TGF-b signaling; HepG2 CAGA-GFP TGF-b/SMAD3 reporter, GFP fluorescence, 18 h; TGF-beta stimulated, 500 pg/mL final; Potency, µM (series often up to 46.1 µM), hits mostly inhibitors; 1.2% of 410,000 active; note: nearly all actives have a fitted effect of over 65% in size
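Inhibition of TGF-beta-driven CAGA-GFP reporter expression in HEPG2 cells is measured by cellular GFP fluorescence after 18 h stimulation with 500 pg/mL recombinant TGF-beta in 1% FBS medium at 37 degrees C.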
TGFb CAGA inh: TGF-b pathway inhibition, cherry-pick retest; AID 720534; shares compounds with TGFb inhibitor; Potency, µM (highest dose often 46.1 µM), actives largely listed as inhibitors; 63% of 1,600 active; HepG2 CAGA-GFP TGF-b reporter, GFP fluorescence, 18 h; cells stimulated with TGF-beta, 500 pg/mL; note: nearly all actives have a fitted effect of over 65% in size
HepG2 tox-2: HepG2 cytotoxicity, TGF-b inhibitor counterscreen. shares compounds with TGFb inhibitor. HepG2 CAGA-GFP viability, ATP luminescence, 18 h; cells stimulated with TGF-beta, 500 pg/mL. Potency, µM (titrated, usually from 46.1 µM), usual class: inhibitors. 27% of 1,600 active. AID 720535; note: nearly all actives have a fitted effect of over 70% in size
CCL64 TGFb inh: TGF-b inhibition, CCL64 orthogonal assay; AID 720536; CCL64 CAGA-GFP reporter, TGF-b stimulated, GFP fluorescence, 18 h; Potency, µM (highest dose often 46.1 µM), usual class: inhibitors; 41% of 1,600 active; shares compounds with TGFb inhibitor; note: nearly all actives have a fitted effect of over 65% in size
TGFb COP inh: validation of TGF-b inhibitors in HepG2 COP promoter reporter. shares compounds with TGFb inhibitor. HepG2 COP-GFP TGF-b reporter, GFP fluorescence, 18 h; cells stimulated by added recombinant TGF-beta. Potency, µM (highest dose often 46.1 µM), usual class: inhibitors. 3% of 1,600 active. AID 720537; note: nearly all actives have a fitted effect of over 70% in size
Of the large screens only hits and unclear results are named; the others gave an inactive call (follow-up assays come after a bar, where shown). The list is not random: actives were taken first. Their share in the collection is about 4.8%. Unless noted, calls come from the whole dose curve; as a rule, active = well fitted curve in the direction sought with a large enough effect; inconclusive = small, poorly fitted or top-dose-only effect, or another doubt; inactive = no such curve, though single readings can be large; an effect the other way counts as inactive or inconclusive.

CCOC(=O)c1[nH]c2c(c1C)C(=O)CC(c1ccco1)C2 (configuration not stated)	ATXN viability inconclusive, TGFb inhibitor inconclusive | TGFb CAGA inh 7.31µM | HepG2 tox-2 inactive | CCL64 TGFb inh 2.06µM | TGFb COP inh inconclusive
O=C(NC1CCCC(C(F)(F)F)C1)c1ccc([N+](=O)[O-])o1 (configuration not stated)	HepG2 tox-1 15.8µM, TGFb inhibitor 10µM | TGFb CAGA inh 7.31µM | HepG2 tox-2 23.1µM | CCL64 TGFb inh inconclusive | TGFb COP inh inconclusive
Cc1ccc(S(=O)(=O)N(CC(=O)Nc2ccc(Cl)c([N+](=O)[O-])c2)C2CCCCC2)cc1	TGFb inhibitor 10µM | TGFb CAGA inh inconclusive | HepG2 tox-2 inactive | CCL64 TGFb inh inconclusive | TGFb COP inh inactive
COC(=O)c1ccc(CNC(=O)CSc2nnc(COc3ccccc3)n2C)o1	TGFb inhibitor inconclusive | TGFb CAGA inh inactive | HepG2 tox-2 inactive | CCL64 TGFb inh inactive | TGFb COP inh inactive
CN(C)CCN(C)C1CN(Cc2ccc(F)cc2)S(=O)(=O)C1 (configuration not stated)	TGFb inhibitor inconclusive | TGFb CAGA inh inactive | HepG2 tox-2 inactive | CCL64 TGFb inh inactive | TGFb COP inh inactive
COc1ccc(C)cc1N=Nc1ccc(O)c2ncccc12	D3 antag -117, TGFb inhibitor 7.1µM (no result: ATXN2 expr inh) | TGFb CAGA inh 6.5µM | HepG2 tox-2 inactive | CCL64 TGFb inh 2.3µM | TGFb COP inh inactive
COc1cc(-c2nnc(NC(=O)CCS(=O)(=O)c3ccc(F)cc3)o2)cc(OC)c1OC	D3 antag inconclusive, ATXN viability inconclusive, TGFb inhibitor inconclusive
CCN(Cc1ccccc1)C(=O)c1cc(-c2ccccc2)n[nH]1	none (no result: D3 antag)
O=C(c1ccc([N+](=O)[O-])cc1)N1c2ncnn2C2(CCCCC2)[C@@H]2CCCC[C@@H]21	none (no result: D3 antag)
S=c1[nH]nc(-c2ccco2)n1/N=C/c1cccc(Cl)c1Cl	none
CCCn1c(CCC(=O)Nc2cc(Cl)c(OC)cc2OC)nc2cccnc21	ATXN viability inconclusive (no result: D3 antag)
CC(C)C(=O)N1CCN(c2ccc(NC(=O)c3ccc([N+](=O)[O-])o3)cc2Cl)CC1	ATXN2 expr inh inconclusive, D3 antag inconclusive, TGFb inhibitor 7.9µM | TGFb CAGA inh 5.8µM | HepG2 tox-2 21µM | CCL64 TGFb inh inconclusive | TGFb COP inh inactive
CSc1ccc(-c2ccc(C(=O)NCC3CCCO3)c(N3CCC(O)CC3)n2)cc1 (configuration not stated)	none (no result: ATXN2 expr inh, D3 antag, D3 ag, HepG2 tox-1, TGFb inhibitor)
Nc1ncnc2nc(SCC(=O)Nc3ccccc3F)[nH]c12	TGFb inhibitor 7.9µM | TGFb CAGA inh 10µM | HepG2 tox-2 inactive | CCL64 TGFb inh 16µM | TGFb COP inh inactive
COc1ccc(CN2CCN(C3CCOCC3)CC2CCO)c(C)c1C (configuration not stated)	none
CCC(C)Sc1cccc(-c2nc3cc(C)ccn3c2NC2CCCCC2)c1 (configuration not stated)	ATXN2 expr inh inconclusive, ATXN viability inconclusive, TGFb inhibitor 11.2µM | TGFb CAGA inh inconclusive | HepG2 tox-2 inconclusive | CCL64 TGFb inh 18.4µM | TGFb COP inh inactive
COC(=O)c1c(-c2cccs2)csc1NC(=O)c1cc(OC)cc(OC)c1	none (no result: D3 antag)
O=C(Oc1c(CN2CCOCC2)cc(Cl)c2cccnc12)c1ccccc1	ATXN2 expr inh 8.9µM, D3 antag inconclusive, HepG2 tox-1 2.8µM, ATXN viability 11µM, TGFb inhibitor 2.8µM | TGFb CAGA inh inactive | HepG2 tox-2 inconclusive | CCL64 TGFb inh inconclusive | TGFb COP inh inactive
Cc1c(C(=O)N2CC3CCC2C3)sc2ncnc(NCCc3ccccn3)c12 (configuration not stated)	none (no result: ATXN2 expr inh, D3 antag, D3 ag, HepG2 tox-1, TGFb inhibitor)
CCc1ccc(NC(=O)c2ccc(F)c(S(=O)(=O)N(C)C3CCCCC3)c2)cc1	none (no result: ATXN2 expr inh, D3 antag, ATXN viability)
CCN(CC)C(=O)[C@H]1C[C@H](CC(=O)NC/C=C(\C)CCC=C(C)C)C(=O)N2CCc3c([nH]c4cc(-c5ccco5)ccc34)[C@]12C	ATXN2 expr inh inconclusive, ATXN viability inconclusive, TGFb inhibitor 8.9µM | TGFb CAGA inh inconclusive | HepG2 tox-2 inconclusive | CCL64 TGFb inh 13µM | TGFb COP inh inactive
CC[C@]12c3[nH]c4cc(-c5ccco5)ccc4c3CCN1C(=O)[C@@H](CC(=O)NCCC1=CCCCC1)C[C@@H]2C(=O)N1CCN(C(=O)c2ccco2)CC1	ATXN viability inconclusive, TGFb inhibitor 14µM | TGFb CAGA inh inconclusive | HepG2 tox-2 inactive | CCL64 TGFb inh inconclusive | TGFb COP inh inactive
O=C(Nc1ccc(Cl)cn1)c1cnn2c1NC(=C1CC1)C=C2C(F)F	none (no result: ATXN2 expr inh, D3 antag, D3 ag, ATXN viability)
Cc1nc(N2N=C3/C(=C/c4ccc(F)cc4)CCCC3C2c2ccc(F)cc2)sc1C(=O)N(C)C (configuration not stated)	ATXN2 expr inh inconclusive, TGFb inhibitor 13µM (no result: ATXN viability) | TGFb CAGA inh 23µM | HepG2 tox-2 inconclusive | CCL64 TGFb inh inconclusive | TGFb COP inh inactive
CCOc1ccc(CCN2C(=S)N([C@@H](CC(C)C)CN3CCCC3CN3C(=S)NC[C@@H]3Cc3ccc(O)cc3)C[C@@H]2Cc2ccc(O)cc2)cc1 (some centres not stated)	ATXN2 expr inh inconclusive, HepG2 tox-1 13µM, ATXN viability inconclusive, TGFb inhibitor 7.1µM | TGFb CAGA inh 21µM | HepG2 tox-2 inconclusive | CCL64 TGFb inh 13µM | TGFb COP inh inactive
